Compound activity deposited in PubChem BioAssay by Johns Hopkins Ion Channel Center.
KCNQ2 enhance – potentiators of rat KCNQ2 potassium channel; AID 2239, 2010; CHO-K1 KCNQ2, FluxOR thallium flux fluorescence; stronger effect = higher value; 310,000 tested, 0.54% active; Potassium voltage-gated channel subfamily KQT member 2 (Rattus norvegicus), O88943; B-score at 10 µM;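 active means fluorescence ratio B-score at least 3 SD of library B-scores, with initial fluorescence B-score within 3 of them, cut at about 5.3 in these data; same plate scores as AID 2156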;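 further: B-score of peak minus minimum over baseline fluorescence ratio after K+ and Tl+ stimulus; positive B-score means potentiation of KCNQ2 with more thallium influx and brighter signal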
KCNQ2 block – rat KCNQ2 potassium channel inhibitors, primary screen, cell-based, CHO-K1, FluxOR thallium flux, B-score; Potassium voltage-gated channel subfamily KQT member 2 (Rattus norvegicus), O88943; 20 min; stronger effect = lower value; B-score at 10 µM; 310,000 tested, 1.1% active;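 active means fluorescence ratio B-score at most minus 3 library SDs, with starting brightness B-score within 2 library SDs, cut at about -5.5 in these data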
Kir21 conf inh – mouse Kir2.1 channel blockers, retest, confirmation, cell-based, FluxOR thallium flux, duplicate | Kir2.1-expressing cells, FluxOR thallium flux fluorescence; stronger effect = lower value | 2,300 tested, 41% active | AID 2032, 2009 | shares compounds with KCNQ2 enhance | Tl flux remaining, % of negative control (stronger effect = lower value), % at 10 µM;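 active means Primary-screen hit whose thallium flux fell at least 3 control SD below untreated wells in both duplicates, with normal baseline fluorescence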;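 further: 0% = blank wells without stimulus and 100% = stimulated no-compound controls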
Target sequence (P35561 whole entry, looked up): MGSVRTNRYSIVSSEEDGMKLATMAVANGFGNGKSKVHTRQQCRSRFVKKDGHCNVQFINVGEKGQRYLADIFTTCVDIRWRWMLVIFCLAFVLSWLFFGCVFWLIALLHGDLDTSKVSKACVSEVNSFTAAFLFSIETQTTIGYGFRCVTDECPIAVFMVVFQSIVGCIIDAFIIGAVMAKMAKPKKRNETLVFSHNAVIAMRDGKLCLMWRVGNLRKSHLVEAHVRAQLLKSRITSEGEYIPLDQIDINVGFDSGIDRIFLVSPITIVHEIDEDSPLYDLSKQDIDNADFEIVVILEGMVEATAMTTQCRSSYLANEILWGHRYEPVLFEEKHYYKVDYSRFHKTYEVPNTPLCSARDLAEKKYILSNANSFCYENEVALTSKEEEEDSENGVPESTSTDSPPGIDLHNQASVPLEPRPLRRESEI
HEK293 ctr – alters thallium flux in parental HEK293 cells, Kir2.1 counter-screen | shares compounds with KCNQ2 enhance | 2,300 tested, 19% active | FluxOR signal as % of negative control (100 = no effect), % at 10 µM | FluxOR thallium flux fluorescence; 0% = unstimulated blank wells | AID 2105;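 active means dye signal at least 3 control SD above or below untreated wells in both duplicates, raw fluorescence within 3, either direction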;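 further: percent is based on the flux ratio of peak minus minimum fluorescence over baseline F0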
CHO-K1 ctr – nonspecific thallium flux increase in parental CHO-K1, confirmation, counter-screen for KCNQ2 potentiator project, cell-based, FluxOR thallium flux, duplicate; shares compounds with KCNQ2 enhance; parental CHO-K1 cells, FluxOR thallium flux fluorescence; zero = vehicle mean+3SD, 100% = vehicle-minus-blank window; activity increase over 3SD of controls, % at 10 µM; 1,200 tested, 43% active; AID 2282, 2010;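 active means signal rise of at least 3 SD above the untreated control mean, in both duplicate wells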;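 further: counter screen of KCNQ2 potentiator hits so any rise reflects channel-independent effects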
KCNQ1 pot spec – human KCNQ1 channel potentiation off-target, confirmation, selectivity assay for KCNQ2 potentiator project, cell-based, CHO, FluxOR thallium flux. shares compounds with KCNQ2 enhance. AID 2283, 2010. CHO KCNQ1 stable, FluxOR thallium flux fluorescence; beyond 3SD, as % of vehicle-control signal. 1,200 tested, 28% active. activation over 3SD threshold, % at 10 µM;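 active means fluorescence ratio rise of at least 3 SD of vehicle wells above their mean, in both replicate wells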;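 further: 0% = vehicle mean plus 3 SD and 100% = vehicle minus unstimulated blank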
KCNQ2 pot confirm – rat KCNQ2 channel potentiators, confirmation, cell-based, CHO, FluxOR thallium flux, duplicate; CHO-KCNQ2 cells, FluxOR thallium flux fluorescence; shares compounds with KCNQ2 enhance; potentiation, less the hit threshold, % at 10 µM; 1,200 tested, 68% active; AID 2287, 2010;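 active means fluorescence ratio rising 3 SD or more over the vehicle control mean in both replicates, plus primary screen hit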;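 further: peak minus minimum thallium fluorescence divided by baseline after K/Tl stimulus; 0% = vehicle mean plus 3 SD and 100% = vehicle minus unstimulated blank difference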
Kir21 spec – mouse Kir2.1 channel activation off-target, confirmation, selectivity assay for KCNQ2 potentiator project, cell-based, HEK293, FluxOR thallium flux | shares compounds with KCNQ2 enhance | HEK293 Kir2.1, FluxOR thallium flux fluorescence | activity over 3SD threshold, % at 10 µM | 1,200 tested, 2% active;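 active means fluorescence ratio rise of at least 3 SD above the vehicle-control mean, seen in both replicates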;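 further: 0% = vehicle mean plus 3 SD and 100% = vehicle minus no-stimulus blank window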
KCNQ2 W236L pot – potentiators of retigabine-insensitive KCNQ2 W236L, mechanism study for KCNQ2 potentiator project, cell-based, rat KCNQ2 W236L, CHO, automated patch clamp; shares compounds with KCNQ2 enhance; current increase over 3SD of negative controls (%), stronger effect = higher value, % at 25 µM; automated patch clamp current; 940 tested, 10% active;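 active means current increase at least 3 SD of the untreated controls above them in both duplicate recordings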
The depositor's hits bear a star; i = inactive; · = not tested or not shown. Shown are actives, neighbours in structure and some others; about 1.6% of the full set was active somewhere.

SMILES	KCNQ2 enhance	KCNQ2 block	Kir21 conf inh	HEK293 ctr	others
COc1ccccc1NC(=O)COC(=O)/C=C/c1ccccc1[N+](=O)[O-]	2.3	i	·	·
CN(C)CC(=O)Nc1cc(C(F)(F)F)ccc1Cl	0.07	i	·	·
COc1ccc(-c2c(C(F)(F)F)[nH]n3c(=O)cc(-c4ccccc4)nc23)cc1	15*	i	i	225%*	CHO-K1 ctr=-18;KCNQ1 pot spec=66*;KCNQ2 pot confirm=49*;Kir21 spec=-31;KCNQ2 W236L pot=i
Cc1ccccc1CC1(CO)CCCN(C(=O)c2cc(Cl)ccc2F)C1 (stereo not given)	0.43	i	·	·
COc1ccccc1N1CCN(C(=O)CSc2nc(-c3ccco3)cc(C(F)(F)F)n2)CC1	12*	i	i	i	CHO-K1 ctr=16*;KCNQ1 pot spec=13*;KCNQ2 pot confirm=11*;Kir21 spec=-27;KCNQ2 W236L pot=i
Cc1onc(-c2ccccc2Cl)c1C(=O)OCC(=O)Nc1ccc2c(c1)OCO2	8*	i	i	i	CHO-K1 ctr=3.4*;KCNQ1 pot spec=0.5*;KCNQ2 pot confirm=-14;Kir21 spec=-37;KCNQ2 W236L pot=i
COCCNCC(O)CON=C1c2ccccc2-c2ccccc21 (stereo not given)	·	i	32%*	i
COc1ccccc1NC(=O)C1CCCN(c2cnccn2)C1 (stereo not given)	·	i	·	·
CN1CCN(CCCNc2c(C=O)c(=O)[nH]c3ccccc23)CC1	0.66	i	·	·
CCOC(=O)N1CCC(NC(=O)CSCc2cnn(-c3ccccc3)c2-n2cccc2)CC1	0.04	i	·	·
CC(=O)c1cccc(Nc2c3c(nc4ccccc24)CCC3)c1	·	i	·	·
N/C(=N\OC(=O)CCC1CCCCC1)c1cccc([N+](=O)[O-])c1	11*	i	i	i	CHO-K1 ctr=24*;KCNQ1 pot spec=-15;KCNQ2 pot confirm=30*;Kir21 spec=-39;KCNQ2 W236L pot=i
COc1ccc(OC)c(S(=O)(=O)n2ccnc2C(C)C)c1	0.63	i	·	·
O=C1CCCCC1Sc1nnc(-c2ccc3c(c2)OCO3)o1 (stereo not given)	0.24	i	·	·
CCC(C)NC(=O)CCc1c(C)nc2c(c(C)nn2-c2ccccc2)c1C (stereo not given)	1.9	i	·	·
Cc1cccc(NC(=O)N2CCCc3ccccc32)c1C	1	i	·	·
N#Cc1c(C(F)(F)F)cc(-c2ccc(F)cc2)[nH]c1=O	1.5	i	·	·
O=C(NC(=S)Nc1ccccc1Br)c1ccco1	9.5*	i	i	181%*	CHO-K1 ctr=4.9*;KCNQ1 pot spec=91*;KCNQ2 pot confirm=19*;Kir21 spec=-20;KCNQ2 W236L pot=i
COc1cc([N+](=O)[O-])ccc1NC(=O)Nn1cnnc1	·	i	·	·
COc1ccc(NC(=O)CSc2nnnn2C2CC3C=CC2C3)cc1 (stereo not given)	·	i	·	·
COc1ccccc1N(CC(=O)NCCN1CCOCC1)S(=O)(=O)c1ccccc1	·	i	·	·
CC1CN(C(=O)CCC(=O)NCCCN2CCN(Cc3ccccc3)CC2)c2cc(Cl)ccc2O1 (stereo not given)	·	i	61%*	i
COC(=O)C1(C)Cc2cc(OC(C)=O)c(OC(C)=O)cc2N1 (stereo not given)	0.12	i	·	·
OC(COc1ccc2cc(Br)ccc2c1)CN1CCN(c2ccccn2)CC1 (stereo not given)	7.4*	i	i	i	CHO-K1 ctr=-7;KCNQ1 pot spec=14*;KCNQ2 pot confirm=-11;Kir21 spec=-11
COc1ccc(C(=O)Nc2cc(OC)cc(OC)c2)cc1	4.4	i	·	·
SMILES	KCNQ2 enhance	KCNQ2 block	Kir21 conf inh	HEK293 ctr	others
COc1ccc2nc(SCC(=O)Nc3ccc(S(=O)(=O)N4CCCC4)cc3)c(C#N)cc2c1	0.76	i	·	·
Cc1ccc(NC(=O)C(=O)NNC(=O)c2cccs2)cc1	10*	i	i	341%*	CHO-K1 ctr=-8;KCNQ1 pot spec=-14;KCNQ2 pot confirm=35*;Kir21 spec=-6;KCNQ2 W236L pot=i
CCOc1cc(Br)c(CC(=O)NC2CCCCCC2)cc1OCC	14*	i	i	i	CHO-K1 ctr=1.1*;KCNQ1 pot spec=14*;KCNQ2 pot confirm=15*;Kir21 spec=-34;KCNQ2 W236L pot=i
COc1ccc(C(=O)CCS(=O)(=O)c2ccc(F)cc2)cc1OC	6.6*	i	i	i	CHO-K1 ctr=36*;KCNQ1 pot spec=60*;KCNQ2 pot confirm=24*;Kir21 spec=-52;KCNQ2 W236L pot=6.0%*
Cc1cc(C)c(S(=O)(=O)N2CCC(C(=O)NCc3ccc(Cl)cc3Cl)CC2)c(C)c1	6*	i	i	i	CHO-K1 ctr=-5;KCNQ1 pot spec=-52;KCNQ2 pot confirm=-2;Kir21 spec=-36
CC(C)CC(=O)NC(Nc1ccccc1F)C(Cl)(Cl)Cl (stereo not given)	·	i	·	·
COC(=O)c1cccc(NC(=S)Nc2ccc(Cl)c(Cl)c2)c1	5.4*	i	i	i	CHO-K1 ctr=-9;KCNQ1 pot spec=1.4*;KCNQ2 pot confirm=-1;Kir21 spec=-40;KCNQ2 W236L pot=i
O=C(COc1ccccc1)NCC(c1ccco1)N1CCN(c2ccccc2)CC1 (stereo not given)	·	i	·	·
Cc1ccc(-c2csc(N=C(N)N)n2)c(C)c1	·	i	40%*	i
N#Cc1cccc(C(=O)Nc2cccc(S(=O)(=O)N3CCCC3)c2)c1	0.65	i	·	·
CN(C)C(=O)NC1c2ccccc2-c2ccccc21	·	i	·	·
Cc1ccccc1OCc1nnc(SCC(=O)Nc2ccc3nc(SCC(=O)Nc4ccccc4)sc3c2)n1C	0.08	i	·	·
O=C(N/N=C/c1ccc(Br)cc1)c1ccc(Br)o1	0.68	i	·	·
CC(c1ccccc1)N(CCC(c1ccccc1)C1CCOC(C)(C)C1)C(=O)c1ccco1 (stereo not given)	·	i	·	·
CC(Oc1ccccc1)C(=O)N=C1SC2CS(=O)(=O)CC2N1c1cccc(F)c1 (stereo not given)	·	i	·	·
Cc1ccc(C(=O)N2c3ccc(F)cc3CCC2C)o1 (stereo not given)	·	i	·	·
CO/N=C(/C(=O)N[C@@H]1C(=O)N2C(C(=O)O)=CCS[C@H]12)c1cnc(N)s1	·	i	·	·
COc1cc2c(cc1OC)CN(C(=O)C1CCN(S(=O)(=O)c3ccccc3F)CC1)CC2	1.9	i	·	·
O=C(C1CC=CCC1)N1CCC(CO)(Cc2ccc(Cl)cc2)CC1 (stereo not given)	0.01	i	·	·
Cc1ccc(-c2cc(C(=O)Nc3c(C)n(C)n(-c4ccccc4)c3=O)[nH]n2)c(O)c1C	0.66	i	·	·
COCCCNCCCCOc1c(Cl)cc(C)cc1Br	·	i	44%*	i
C=CCn1c(=O)c2ccccc2n2c(SCC(=O)NC)nnc12	0.69	i	·	·
CCSC1=NCCN1C(=O)c1ccc(S(=O)(=O)N(C)C)cc1	0.66	i	·	·
O=C(Nc1ncccc1O)c1ccc2c(c1)OCCO2	·	i	·	·
C=CCn1c(SCc2cccc3ccccc23)nnc1-c1cccnc1	·	i	45%*	i
